RAD54 branch = inhibitors of human RAD54 branch migration; Q92698; RAD54 Holliday junction branch migration, FAM/BHQ fluorescence; inhibition, % at 10.4 µM; hit rate 0.14% among 360,000; AID 602329;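 active = mean normalized replicate activity at least 40 and at least half of replicates scoring 40 or more; inconclusive = only one of the two criteria met; inactive = mean below 40 and under half of replicates reaching 40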;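 note: 0% = median of neutral control wells and 100% = median of positive control wells; inhibitors cause a drop in the FAM fluorescence signal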
dFosB act-1 = mouse delta FosB homodimer activation; activation, % at 25 µM; hit rate 0.99% among 340,000; P13346; purified delta FosB, TAMRA-CDK5 oligo fluorescence polarization; percent of positive-control signal above neutral wells;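 active = mean activation above about 17%, with every replicate also reaching it, limit read from the data, passing the limit was not always enough; inconclusive = only one of the two conditions met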
RAD52 inh = RAD52 (human) annealing inhibition. P43351. recombinant RAD52 DNA annealing, FRET fluorescence. inhibition, % at 18.7 µM. hit rate 0.46% among 360,000. AID 651710;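 active = every replicate showing at least 50% inhibition; inconclusive = mean inhibition at least 50% but not in every replicate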
Target sequence (P43351 whole entry, looked up): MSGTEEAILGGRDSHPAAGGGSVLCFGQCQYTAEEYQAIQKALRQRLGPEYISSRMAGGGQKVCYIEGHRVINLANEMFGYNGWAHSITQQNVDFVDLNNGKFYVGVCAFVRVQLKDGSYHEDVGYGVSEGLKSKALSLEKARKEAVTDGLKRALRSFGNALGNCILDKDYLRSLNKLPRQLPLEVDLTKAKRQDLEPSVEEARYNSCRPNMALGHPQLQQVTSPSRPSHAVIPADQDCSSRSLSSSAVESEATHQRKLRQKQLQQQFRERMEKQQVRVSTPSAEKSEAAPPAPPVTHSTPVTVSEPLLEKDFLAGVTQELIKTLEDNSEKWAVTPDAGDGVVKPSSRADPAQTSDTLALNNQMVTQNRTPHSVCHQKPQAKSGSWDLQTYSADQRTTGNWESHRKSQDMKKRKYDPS
MLL AF4-AF9 inh = blocks AF4 peptide binding to human AF9 | P42568 | hit rate 0.47% among 350,000 | inhibition, % at 10 µM | AlphaScreen, biotin-AF4 peptide binding to FLAG-AF9;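 active = every replicate reaching a set inhibition limit, whatever the replicate mean, cut at about 25% in these data; inconclusive = mean inhibition reaches that limit but some replicates miss it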;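 note: 0% = plate neutral control median and 100% = total signal loss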
INS-1E GSIS act = primary screen for activators of insulin secretion dependent on glucose, INS-1E cells, GLuc reporter luminescence | INS-1E GLuc reporter insulin secretion, 2-3 h | activation, % at 16.6 µM | hit rate 0.61% among 370,000 | AID 743287;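 active = lowest replicate activation of at least 40%, so every replicate reaches that level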;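 note: 0% = median of neutral control wells and 100% = median of IBMX positive control wells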
DENV2 CPE = inhibitors of DENV2 cytopathic effect; DENV2-infected cells, cytopathic effect rescue, plate reader; CPE inhibition, % at 9.99 µM; hit rate 1.7% among 350,000; AID 651640; in the data active = CPE inhibition above about 20%, passing the limit was not always enough; inconclusive = no clear call, values can overlap the other calls; tested in BHK-21 cells;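 note: 0% = median of neutral control wells and 100% = median of positive control wells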
dFosB act-2 = enhances mouse delta FosB homodimer binding to DNA; shares compounds with dFosB act-1; AID 588690; activation, % at 24.9 µM; purified delta FosB, TAMRA-CDK5 oligo fluorescence polarization; normalised: neutral wells 0, positive control 100; 2,400 tested, under 10 active;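 active = highest replicate activation at or above 34% and every replicate reaching that threshold; inconclusive = meets only one of the two criteria; inactive = meets neither criterion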;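 note: higher polarization means more probe DNA bound by delta FosB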
Active calls of the source: *; ? = inconclusive; / = not tested or not shown; ! = repeats disagree. This is a sample that favours compounds with a hit; in the whole collection about 3.1% have one here.

SMILES | RAD54 branch | dFosB act-1 | RAD52 inh | MLL AF4-AF9 inh | INS-1E GSIS act | DENV2 CPE | dFosB act-2
Cc1ccc(-c2ccc3c(c2)O[C@@H](CN(C)C(=O)Nc2ccc(C(F)(F)F)cc2)[C@H](C)CN([C@H](C)CO)S3(=O)=O)cc1 | 7 | / | 0 | 0 | -8 | ? | /
O=C(Nc1cccc([N+](=O)[O-])c1)N1CCCc2ccccc21 | -18 | -1 | -39 | 4 | 44 | -11 | /
COc1ccc(C(=O)NNC(=O)C(NC(=O)c2ccccc2NC(=O)c2ccco2)C(C)C)cc1 (stereo not drawn) | / | 32* | -16 | -2 | -5 | 0 | -1
O=C(N/N=C/c1cc([N+](=O)[O-])ccc1Cl)c1ccc2nc[nH]c2c1 | -12 | 35* | / | / | / | / | 2
C[C@@H]1CN([C@H](C)CO)C(=O)c2cc(Br)cnc2O[C@H]1CN(C)C(=O)Nc1ccc(F)cc1 | 1 | / | 9 | -1 | 2 | -5 | /
CC(C)C[C@H]1CN([C@@H](Cc2ccc(O)cc2)CN2CCC[C@@H]2CN2C(=S)NC[C@@H]2Cc2ccccc2)C(=S)N1CC1CCCCCC1 | 0 | / | 29 | -53 | -8 | 1 | /
Cn1cc(/C=C(\C#N)C(=O)Nc2cccc([N+](=O)[O-])c2)c2ccccc21 | 3 | 45* | -106 | -2 | -4 | 11 | 4
Cn1c(=O)c(=O)n(C)c2cc(S(=O)(=O)CCC(=O)Nc3cccc(C(F)(F)F)c3)ccc21 | -14 | 21* | -8 | -2 | 20 | -1 | 3
COc1cccc2[nH]c3c(N4CCCCC4)ncnc3c12 | 7 | 8 | / | / | 17 | / | /
CCN1C(=O)C(CC(=O)Nc2ccc(OC)cc2)N(CCN2CCOCC2)C1=S (stereo not drawn) | -7 | -2 | -8 | 4 | -6 | 1 | /
O=C(N/N=C/c1ccncc1)c1cccc(S(=O)(=O)Nc2ccc(Cl)cc2)c1 | / | 45* | -9 | -9 | 17 | / | -1
C[C@@H]1CN([C@@H](C)CO)S(=O)(=O)c2ccc(-c3ccncc3)cc2O[C@H]1CN(C)C(=O)C1CCCCC1 | / | / | / | / | -12 | / | /
COCC(=O)Nc1ccc2c(c1)C(=O)N(C)C[C@@H](OC)[C@@H](C)CN(C(=O)c1ccncc1)[C@@H](C)CO2 | 5 | / | -7 | 3 | 8 | 9 | /
CCCC(=O)NC1CCCc2c1cnn2-c1ccc(C)c(C)c1 (stereo not drawn) | 2 | -3 | -2 | 5 | 3 | -6 | /
C[C@H](NC(=O)OCc1ccccc1)C(=O)NNC(=O)[C@H](Cc1ccccc1)NC(=O)OC(C)(C)C | -5 | 27* | 1 | -2 | 9 | 4 | 2
Cc1ccc(Nc2nc(N3CCOCC3)nc(N3CCOCC3)n2)cc1 | -9 | -2 | / | / | / | / | /
Cc1cc(C)cc(NC(=O)CSc2nc(N)c(NC(=O)c3ccc(Br)o3)c(=O)[nH]2)c1 | -7 | 77* | -16 | 0 | -6 | -9 | ?
C[C@@H]1CN([C@@H](C)CO)C(=O)Cc2cc(NS(C)(=O)=O)ccc2O[C@H]1CN(C)C(=O)Nc1cccc2ccccc12 | -1 | / | -6 | 3 | 16 | 7 | /
CC(C)C[C@@H](CN1CCCC1CN1C(=S)NC[C@@H]1Cc1ccc(O)cc1)N1C[C@H](Cc2ccccc2)N(CC2CCCCC2)C1=S (stereo partly drawn) | 2 | 52* | -4 | 5 | -3 | ? | 1
COc1cccc(CN2CC(C(=O)N(C)Cc3nc4ccc(F)cc4[nH]3)CCC2=O)c1 (stereo not drawn) | -4 | -1 | -6 | -6 | -9 | 10 | /
COCCn1c(=S)[nH]c2cc(C(=O)N3CCc4ccccc43)ccc2c1=O | / | -11 | / | / | / | / | /
CCOc1ccc(-c2c(C(=O)N/N=C/c3ccc(Cl)cc3)nnn2-c2nonc2N)cc1 | -5 | 45* | -8 | -4 | -19 | -4 | 5
CCc1nc(C)cc2c1sc1ccccc12 | -8 | / | -11 | -3 | 15 | -1 | /
O=C1COc2ccc(C(=O)COC(=O)/C=C/c3cccc(F)c3)cc2N1 | 6 | 80* | -16 | 12 | 18 | 6 | 4
COc1ccc(/C=N/NC(=O)c2ccc(COc3ccccc3Cl)o2)cc1 | 19 | 28* | 9 | / | 3 | / | 8
SMILES | RAD54 branch | dFosB act-1 | RAD52 inh | MLL AF4-AF9 inh | INS-1E GSIS act | DENV2 CPE | dFosB act-2
Cc1noc(C)c1NC(=O)N[C@@H]1CC[C@@H](CC(=O)N2CCCCC2)O[C@H]1CO | 3 | / | 0 | -1 | -3 | -7 | /
COc1cc(OC)c(N(C)S(=O)(=O)c2cccc(C(=O)Nc3nnc(C4CC4)s3)c2)cc1Cl | / | 63* | -8 | / | -9 | 3 | -7
O=C(NNC(=O)c1cccc(S(=O)(=O)N2CCc3ccccc32)c1)c1ccccc1 | / | -5 | 3 | -2 | -30 | 0 | /
O=C(Nc1ccc(F)cc1)Nc1ccc(Cl)cn1 | -1 | 42* | / | / | / | / | 1
CCN(CC)S(=O)(=O)c1ccc(-c2nnc(SCC(=O)Nc3ccc(OC)cc3)o2)cc1 | 5 | 107* | / | / | / | / | 1
CO[C@H]1CC[C@H]2CCN(C)C(=O)[C@H](C)[C@@H](OC)CN(C)C(=O)c3cccc(C#N)c3OC[C@@H]1O2 | 12 | / | 3 | 2 | -5 | -3 | /
CC(C)Oc1ccc(C(=O)OC(C)C(=O)NC2CCCCC2C)cc1 (stereo not drawn) | -3 | -8 | -3 | 0 | 5 | -4 | /
CC(=O)Nc1ccc(NC(=O)CSc2nc3c([nH]c4ccccc43)c(=O)n2-c2ccccc2F)cc1 | 0 | 22* | 3 | -5 | -14 | 13 | 1
COc1cc(/C=C/C(=O)OCC(=O)Nc2ccc3c(c2)OCO3)ccc1O | 1 | -5 | -17 | 4 | 2 | 14 | /
O=C(COC(=O)c1cc(=O)[nH]c2ccccc12)Nc1ccc(Cl)cn1 | -13 | 19* | -42 | -1 | 9 | -6 | 1
Cc1cc(NC(=O)c2ccc(COc3ccccc3Cl)o2)no1 | -11 | 7 | -13 | -1 | 13 | -5 | /
C[C@H](CO)N1C[C@H](C)[C@@H](CN(C)C(=O)CN(C)C)Oc2cc(C3=CCCC3)ccc2S1(=O)=O | -3 | / | -15 | -4 | -7 | -4 | /
COc1ccccc1-n1c(SC)nc2c(sc(=S)n2-c2ccccc2)c1=O | -5 | 24* | -9 | -4 | 16 | -3 | 1
COc1cc2c(cc1OC)-c1cc(Nc3ccc(F)cc3)nc(=O)n1CC2 | / | 37* | -6 | -1 | 34 | -3 | 3
C[C@@H]1CN([C@@H](C)CO)S(=O)(=O)c2ccc(C#CC(C)(C)O)cc2O[C@@H]1CN(C)C | -18 | / | 11 | 1 | 22 | ? | /
O=C(Nc1ccc2c(c1)[C@H]1C[C@H](CC(=O)N3CCOCC3)O[C@@H](CO)[C@H]1O2)C1CCC1 | -13 | / | / | / | -2 | -9 | /
C/C=C/c1ccc(C2[C@H]3CNC[C@@H]2N3Cc2ccc3c(c2)OCO3)cc1 (stereo partly drawn) | / | / | / | / | 15 | ? | /
COc1ccc(-c2nnc(SCC(=O)Nc3ccccc3OC)o2)cc1 | 4 | 0 | 0 | 0 | -3 | 3 | /
